Rows were chosen to be rich in hits. Some 11% of all compounds tested hit in one or more screens of this group.
Pf growth 96h = Primary qHTS for delayed death inhibitors of the malarial parasite plastid, 96 hour incubation. P. falciparum luciferase reporter growth, 96 h. 6.9% of 320,000 active. Potency, µM (highest dose often 28.7 µM), for the others: at the top dose activity change, negative = inhibition, actives largely listed as inhibitors
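Readout is luminescence from an integrated firefly luciferase in P. falciparum. Red cells, 2% hematocrit and 0.05% parasitemia final, were cultured with compound through two parasite generations (96 hours) at 37 C, 5% CO2.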
Pf growth 48h = Primary qHTS for delayed death inhibitors of the malarial parasite plastid, 48 hour incubation; P. falciparum luciferase growth in erythrocytes, 48 h; Potency, µM (titrated, usually from 28.7 µM), without a hit: top-dose activity change, negative = inhibition, hits mostly inhibitors; 5.9% of 310,000 active; AID 504832, 2011
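Firefly luciferase activity from engineered P. falciparum reports growth; inhibitors lower the luminescent signal. Cultures contained 2% hematocrit erythrocytes at 0.1% final parasitemia.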
AMA1-RON2 inh = qHTS for Inhibitors of AMA1-RON; Towards Development of Antimalarial Drug Lead: Primary Screen; Plasmodium falciparum AMA1 (3D7) - RON2 peptide interaction; Potency, µM (series often up to 58.2 µM), for inactives: at the top dose activity change, negative = inhibition, most hits filed as inhibitors; AID 720542, 2013; AlphaScreen AMA1-biotinylated RON2 peptide binding; 0.2% of 360,000 active;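 note: 0% = vehicle wells and -100% = peptide control; nearly all actives have a fitted effect of over 45% in size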
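AMA1 (3D7) with his tag at 25 nM final met compounds first, then biotinylated RON2 peptide at 25 nM; detection used donor plus acceptor beads, 10 µg/mL apiece, read by AlphaScreen after 30 min at room temperature.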
HCV inh = qHTS Assay for Inhibitors of Hepatitis C Virus (HCV) | Huh7.5.1 HCVcc-Cre infection, luciferase reporter, 44 h | Potency, µM (titrated, usually from 41.8 µM), without a hit: at the highest dose activity change, negative = inhibition, usual class: inhibitors | 3.4% of 340,000 active | AID 651820, 2012
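Luciferase read-out (15 sec integration) after a 15 min room-temperature substrate step quantifies HCVcc-Cre infection. Cells, 1,000 per well, had compound added 4 h post-plating, then virus at ~0.5 moi, and were cultured 44 h.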
Numbers without * were called inactive; ? = inconclusive; · = not tested or not shown; [ ] = dose if it differs, or a comment. Calls come from the whole dose curve; as a rule, active = well fitted curve in the direction sought with a large enough effect; inconclusive = small, poorly fitted or top-dose-only effect, or another doubt; inactive = no such curve, though single readings can be large; an effect the other way counts as inactive or inconclusive. Unless noted, % is set by controls: 0 for no effect and ±100 for the full control effect; potency is the fitted concentration of half-maximal effect.

SMILES	Pf growth 96h	Pf growth 48h	AMA1-RON2 inh	HCV inh
CC(C)(C)[C@H]1C=C(C(N)=O)O[C@@H](OCCCCO)C1	-16.0%	-5.0%	23.7%	3.5%
Cn1c(-c2c(N)n(C3CCCC3)c3nc4ccccc4nc23)nc2ccccc21	8.28µM*	11.7µM*	159.0%	?
Cc1cc(C(=O)NNC(=S)NC2CCCCC2)cs1	5.0%	74.0%	109.7%	?
O=C(c1ccc2c(c1)OCO2)C1CCCN(Cc2ccccn2)C1 (stereo not given)	17.8%	?	47.3%	-0.5%
COc1ccc(C2=CC(c3ccc(Cl)cc3)n3cnnc3N2)cc1OC (stereo not given)	·	10.4µM*	50.2%	-4.3%
Cc1ccc(N(CC(=O)NC(C)(C)C)C(=O)CNC(=O)c2cccs2)c(C)c1	19.9%	8.28µM*	3.6%	-1.6%
CC(=O)/C(=N\Nc1ccc(C)cc1)Sc1nncn1C	11.7%	-1.3%	20.0%	-3.7%
COC(=O)C1=C(c2cccc(C#N)c2)C[C@@H]2CC[C@H]1N2C(=O)NCCOc1ccccc1Cl	?	13.1µM*	-2.8%	3.6%
Cc1ccc(CN2CC(C(=O)N3CCN(c4ccccc4Cl)CC3)CC2=O)cc1 (stereo not given)	11.7µM*	6.57µM*	-7.3%	?
COc1ccc(NC(=O)N2CCN(c3nc(-c4cccc(OC)c4)cs3)CC2)cc1	?	10.4µM*	-21.3%	6.31µM*
CC(C)CCSc1nc2c(c(=O)[nH]c(=O)n2C)n1CCCc1ccccc1	5.86µM*	0.3%	5.4%	3.3%
CCC(=O)N1CCN(c2nc3ccccc3s2)CC1	66.4%	·	-3.3%	?
COCCNC(=O)c1nc2c(nnn2Cc2cc(C)ccc2C)c(=O)[nH]1	9.28µM*	-5.2%	9.8%	-4.6%
O=C1C2C3C=CC(C3)C2C(=O)N1c1ccc2c(c1)OCO2 (stereo not given)	-14.2%	2.1%	-4.7%	-2.0%
CC1C/C(=N/NC(=O)c2ccc(CSc3nc4ccccc4[nH]3)cc2)CC(C)(C)C1 (stereo not given)	?	9.0%	32.9%	-15.6%
Cc1nn(C)c(Oc2cccc(Cl)c2)c1C#N	2.3%	-2.8%	20.6%	-15.7%
CCCn1c(CCC(=O)O)ccc1-c1ccc(F)cc1	9.28µM*	12.0%	-2.4%	5.5%
O=S(=O)(NC(=S)NC1CCCCC1)c1ccc(Cl)cc1	0.522µM*	40.2%	113.2%	16.5%
Cn1c(N)c(C(=O)COC(=O)COc2ccccc2C#N)c(=O)n(C)c1=O	12.5%	?	9.0%	3.5%
CCCNC(=O)C1(C)CCCN(Cc2ccccc2C#N)C1 (stereo not given)	·	·	8.2%	·
CCOc1ccccc1C(=O)Nc1ccc(S(=O)(=O)N2CCOCC2)cc1	17.3%	-17.5%	2.0%	12.6µM*
CCc1ccc(-c2cc(C)no2)cc1S(=O)(=O)N1CCOc2ccc(C)cc21	?	2.94µM*	3.5%	?
C[C@@H]1CN([C@H](C)CO)C(=O)CCCn2cc(nn2)CO[C@H]1CN(C)C(=O)Nc1cccc(C(F)(F)F)c1	·	·	18.5%	·
Cc1c(O)c(=O)ccn1C	-9.8%	22.5%	86.5%	12.3%
Cc1nn(C)cc1C1C2=C(CC(C)(C)CC2=O)N(c2ccccc2)C2=C1C(=O)CC(C)(C)C2	3.7µM*	·	-6.1%	-1.7%
CC(C)[C@H](NC(=O)[C@@H]1Cc2c([nH]c3ccccc23)C2c3ccccc3C(=O)N21)C(=O)N1CCC[C@@H]1C(=O)O (stereo not given in full)	14.7µM*	-11.1%	0.0%	7.5%
